Measurements taken from PubChem BioAssay AID1159580 (chemical genetic matrix, 2015).
Hit rate of the full screen: of about 5,500 compounds, about 2,000 (36%) were called active. Inconclusive results (about 18%) are left out. Cut-off read from the data, not from the text of the source: active = normalized growth mostly below about 0.91 (no sharp cut-off); inconclusive = no clear call, values can overlap the other calls; inactive = mostly above about 0.92. The list shows a part of the results.

Test: chemical genetic growth profiling, strain panel (AID 1159580);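 note: tested at 20 µM; growth read once vehicle control cultures reached saturation at 30 °C; 1 = growth at the plate median or of vehicle wells; lower values mean less growth of the strain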
Settings: growth OD
[1] = S. cerevisiae deletion strains, locus YDR150W, strain NUM1, stronger effect = lower value
[2] = S. cerevisiae deletion strains, locus YHR030C, strain SLT2, stronger effect = lower value
[3] = S. cerevisiae deletion strains, locus YJR075W, strain HOC1, stronger effect = lower value
[4] = S. cerevisiae deletion strains, locus YNL153C, strain GIM3, stronger effect = lower value
[5] = S. cerevisiae deletion strains, locus YPL055C, strain LGE1, stronger effect = lower value
[6] = S. cerevisiae deletion strains, locus YPL241C, strain CIN2, stronger effect = lower value

Measured: normalized growth

Cc1cc(=O)n2[nH]cnc2n1
inactive: S. cerevisiae deletion strains, locus YAL013W, strain DEP1, stronger effect = lower value 1.05 | S. cerevisiae deletion strains, locus YBR229C, strain ROT2, stronger effect = lower value 1.01 | S. cerevisiae deletion strains, locus YDL101C, strain DUN1, stronger effect = lower value 1.06 | S. cerevisiae deletion strains, locus YDL134C, strain PPH21, stronger effect = lower value 0.964 | [1] 1.05 | S. cerevisiae deletion strains, locus YEL061C, strain CIN8, stronger effect = lower value 1 | S. cerevisiae deletion strains, locus YGR078C, strain PAC10, stronger effect = lower value 1.05 | [2] 1.14 | S. cerevisiae deletion strains, locus YHR087W, strain rtc3, stronger effect = lower value 0.99 | S. cerevisiae deletion strains, locus YJR043C, strain POL32, stronger effect = lower value 1.08 | [3] 1.02 | S. cerevisiae deletion strains, locus YKL190W, strain CNB1, stronger effect = lower value 0.997 | S. cerevisiae deletion strains, locus YLR039C, strain RIC1, stronger effect = lower value 0.977 | S. cerevisiae deletion strains, locus YLR058C, strain SHM2 (second series), stronger effect = lower value 0.996 | S. cerevisiae deletion strains, locus YLR085C, strain ARP6, stronger effect = lower value 1.01 | S. cerevisiae deletion strains, locus YLR262C, strain YPT6, stronger effect = lower value 0.964 | S. cerevisiae deletion strains, locus YML094W, strain GIM5, stronger effect = lower value 0.985 | S. cerevisiae deletion strains, locus YMR219W, strain ESC1, stronger effect = lower value 0.99 | S. cerevisiae deletion strains, locus YMR263W, strain SAP30, stronger effect = lower value 1.02 | [4] 1.03 | S. cerevisiae deletion strains, locus YNL298W, strain CLA4 (second series), stronger effect = lower value 1.01 | S. cerevisiae deletion strains, locus YNL322C, strain KRE1, stronger effect = lower value 1 | S. cerevisiae deletion strains, locus YNR030W, strain Alg12, stronger effect = lower value 1.02 | [5] 0.997 | [6] 1.01 | S. cerevisiae deletion strains, locus YPR135W, strain CTF4, stronger effect = lower value 1.09 | S. cerevisiae strains, strain wild type, stronger effect = lower value 1.01

NCCS(=O)(=O)O
inactive: S. cerevisiae deletion strains, locus YAL021C, strain ccr4, stronger effect = lower value 0.965 | S. cerevisiae deletion strains, locus YAL026C, strain drs2, stronger effect = lower value 0.978 | S. cerevisiae deletion strains, locus YAL030W, strain snc1, stronger effect = lower value 0.981 | S. cerevisiae deletion strains, locus YAL040C, strain CLN3, stronger effect = lower value 1 | S. cerevisiae deletion strains, locus YBL061C, strain skt5, stronger effect = lower value 0.984 | S. cerevisiae deletion strains, locus YBR009C, strain hhf1, stronger effect = lower value 0.981 | S. cerevisiae deletion strains, locus YBR023C, strain chs3, stronger effect = lower value 0.982 | S. cerevisiae deletion strains, locus YBR171W, strain sec66, stronger effect = lower value 0.97 | S. cerevisiae deletion strains, locus YBR231C, strain swc5, stronger effect = lower value 0.983 | S. cerevisiae deletion strains, locus YBR279W, strain paf1, stronger effect = lower value 0.985 | S. cerevisiae deletion strains, locus YCL011C, strain gbp2, stronger effect = lower value 0.965 | S. cerevisiae deletion strains, locus YCL016C, strain dcc1, stronger effect = lower value 0.984 | S. cerevisiae deletion strains, locus YCL061C, strain MRC1 (second series), stronger effect = lower value 1 | S. cerevisiae deletion strains, locus YCL061C, strain MRC1, stronger effect = lower value 0.98 | S. cerevisiae deletion strains, locus YCL069W, strain vba3, stronger effect = lower value 0.976 | S. cerevisiae deletion strains, locus YCR088W, strain abp1, stronger effect = lower value 0.978 | S. cerevisiae deletion strains, locus YDL005C, strain med2, stronger effect = lower value 0.984 | S. cerevisiae deletion strains, locus YDL040C, strain nat1, stronger effect = lower value 0.986 | S. cerevisiae deletion strains, locus YDR001C, strain nth1, stronger effect = lower value 0.983 | S. cerevisiae deletion strains, locus YDR069C, strain doa4, stronger effect = lower value 0.98 | S. cerevisiae deletion strains, locus YDR137W, strain rgp1, stronger effect = lower value 0.971 | [1] 1.01 | S. cerevisiae deletion strains, locus YDR159W, strain sac3, stronger effect = lower value 0.952 | S. cerevisiae deletion strains, locus YDR195W, strain ref2 0.924 | S. cerevisiae deletion strains, locus YDR297W, strain sur2, stronger effect = lower value 0.979 | S. cerevisiae deletion strains, locus YDR334W, strain swr1, stronger effect = lower value 0.948 | S. cerevisiae deletion strains, locus YDR335W, strain msn5, stronger effect = lower value 0.969 | S. cerevisiae deletion strains, locus YDR363W, strain ESC2, stronger effect = lower value 1 | S. cerevisiae deletion strains, locus YDR392W, strain spt3, stronger effect = lower value 0.977 | S. cerevisiae deletion strains, locus YEL003W, strain gim4, stronger effect = lower value 0.975 | S. cerevisiae deletion strains, locus YEL037C, strain rad23, stronger effect = lower value 0.975 | S. cerevisiae deletion strains, locus YEL061C, strain CIN8 (second series), stronger effect = lower value 0.97 | S. cerevisiae deletion strains, locus YER002W, strain NOP16, stronger effect = lower value 0.984 | S. cerevisiae deletion strains, locus YER015W, strain faa2, stronger effect = lower value 0.971 | S. cerevisiae deletion strains, locus YER016W, strain bim1, stronger effect = lower value 0.975 | S. cerevisiae deletion strains, locus YER111C, strain swi4, stronger effect = lower value 0.967 | S. cerevisiae deletion strains, locus YER155C, strain BEM2 (second series), stronger effect = lower value 0.978 | S. cerevisiae deletion strains, locus YFR010W, strain ubp6, stronger effect = lower value 0.959 | S. cerevisiae deletion strains, locus YGL167C, strain pmr1, stronger effect = lower value 0.977 | S. cerevisiae deletion strains, locus YGL173C, strain kem1, stronger effect = lower value 0.971 | S. cerevisiae deletion strains, locus YGL227W, strain vid30, stronger effect = lower value 0.984 | S. cerevisiae deletion strains, locus YGL240W, strain doc1, stronger effect = lower value 0.961 | S. cerevisiae deletion strains, locus YGL253W, strain hxk2, stronger effect = lower value 0.986 | S. cerevisiae deletion strains, locus YHR013C, strain ard1, stronger effect = lower value 0.968 | S. cerevisiae deletion strains, locus YHR027C, strain rpn1, stronger effect = lower value 0.967 | [2] 0.943 | S. cerevisiae deletion strains, locus YHR079C, strain IRE1, stronger effect = lower value 0.966 | S. cerevisiae deletion strains, locus YHR142W, strain chs7, stronger effect = lower value 0.964 | S. cerevisiae deletion strains, locus YJL092W, strain hpr5, stronger effect = lower value 0.963 | S. cerevisiae deletion strains, locus YJL095W, strain BCK1 (second series), stronger effect = lower value 0.972 | S. cerevisiae deletion strains, locus YJL095W, strain BCK1, stronger effect = lower value 0.998 | S. cerevisiae deletion strains, locus YJL115W, strain asf1, stronger effect = lower value 0.958 | S. cerevisiae deletion strains, locus YJL129C, strain trk1, stronger effect = lower value 0.961 | S. cerevisiae deletion strains, locus YJL154C, strain vps35, stronger effect = lower value 0.974 | S. cerevisiae deletion strains, locus YJL164C, strain tpk1, stronger effect = lower value 0.986 | S. cerevisiae deletion strains, locus YJL166W, strain qcr8, stronger effect = lower value 0.986 | S. cerevisiae deletion strains, locus YJL187C, strain SWE1, stronger effect = lower value 0.982 | S. cerevisiae deletion strains, locus YJR066W, strain TOR1, stronger effect = lower value 0.92 | [3] 0.999 | S. cerevisiae deletion strains, locus YKL160W, strain elf1, stronger effect = lower value 0.983 | S. cerevisiae deletion strains, locus YKR026C, strain gcn3, stronger effect = lower value 0.967 | S. cerevisiae deletion strains, locus YKR091W, strain srl3, stronger effect = lower value 0.979 | S. cerevisiae deletion strains, locus YLL001W, strain dnm1, stronger effect = lower value 0.97 | S. cerevisiae deletion strains, locus YLL026W, stronger effect = lower value 0.982 | S. cerevisiae deletion strains, locus YLL041C, strain sdh2, stronger effect = lower value 0.971 | S. cerevisiae deletion strains, locus YLR027C, strain aat2, stronger effect = lower value 0.981 | S. cerevisiae deletion strains, locus YLR113W, strain HOG1, stronger effect = lower value 1.02 | S. cerevisiae deletion strains, locus YLR221C, strain rsa3, stronger effect = lower value 0.982 | S. cerevisiae deletion strains, locus YLR258W, strain gsy2, stronger effect = lower value 0.987 | S. cerevisiae deletion strains, locus YLR262C, strain YPT6 (second series), stronger effect = lower value 0.99 | S. cerevisiae deletion strains, locus YLR320W, strain mms22, stronger effect = lower value 0.972 | S. cerevisiae deletion strains, locus YLR342W, strain FKS1, stronger effect = lower value 0.985 | S. cerevisiae deletion strains, locus YLR357W, strain rsc2, stronger effect = lower value 0.972 | S. cerevisiae deletion strains, locus YLR370C, strain arc18, stronger effect = lower value 0.981 | S. cerevisiae deletion strains, locus YLR384C, strain iki3, stronger effect = lower value 0.977 | S. cerevisiae deletion strains, locus YML120C, strain ndi1, stronger effect = lower value 0.963 | S. cerevisiae deletion strains, locus YMR058W, strain fet3, stronger effect = lower value 0.97 | S. cerevisiae deletion strains, locus YMR125W, strain sto1, stronger effect = lower value 0.954 | S. cerevisiae deletion strains, locus YMR129W, stronger effect = lower value 0.978 | S. cerevisiae deletion strains, locus YMR205C, strain PFK2, stronger effect = lower value 1 | S. cerevisiae deletion strains, locus YMR231W, strain pep5, stronger effect = lower value 0.985 | S. cerevisiae deletion strains, locus YMR307W, strain GAS1, stronger effect = lower value 1 | S. cerevisiae deletion strains, locus YNL071W, strain lat1, stronger effect = lower value 0.981 | S. cerevisiae deletion strains, locus YNL128W, strain TEP1, stronger effect = lower value 1 | [4] 1.04 | S. cerevisiae deletion strains, locus YNL175C, strain NOP13, stronger effect = lower value 1.01 | S. cerevisiae deletion strains, locus YNL183C, strain NPR1, stronger effect = lower value 0.939 | S. cerevisiae deletion strains, locus YNL197C, strain WHI3, stronger effect = lower value 0.993 | S. cerevisiae deletion strains, locus YNL209W, strain ssb2, stronger effect = lower value 0.973 | S. cerevisiae deletion strains, locus YNL224C, strain SQS1, stronger effect = lower value 1 | S. cerevisiae deletion strains, locus YNL248C, strain rpa49, stronger effect = lower value 0.944 | S. cerevisiae deletion strains, locus YNL322C, strain KRE1 (second series), stronger effect = lower value 0.971 | S. cerevisiae deletion strains, locus YNR049C, strain mso1, stronger effect = lower value 0.975 | S. cerevisiae deletion strains, locus YOR001W, strain rrp6, stronger effect = lower value 0.957 | S. cerevisiae deletion strains, locus YOR070C, strain gyp1, stronger effect = lower value 0.992 | S. cerevisiae deletion strains, locus YOR080W, strain dia2, stronger effect = lower value 0.978 | S. cerevisiae deletion strains, locus YOR083W, strain WHI5 (second series), stronger effect = lower value 1.03 | S. cerevisiae deletion strains, locus YOR083W, strain WHI5, stronger effect = lower value 0.976 | S. cerevisiae deletion strains, locus YOR106W, strain vam3, stronger effect = lower value 0.97 | S. cerevisiae deletion strains, locus YOR231W, strain MKK1, stronger effect = lower value 0.954 | S. cerevisiae deletion strains, locus YOR265W, strain rbl2, stronger effect = lower value 0.976 | S. cerevisiae deletion strains, locus YOR270C, strain vph1, stronger effect = lower value 0.949 | S. cerevisiae deletion strains, locus YOR290C, strain snf2, stronger effect = lower value 0.999 | S. cerevisiae deletion strains, locus YPL051W, strain arl3, stronger effect = lower value 0.99 | [5] 1 | S. cerevisiae deletion strains, locus YPL078C, strain atp4, stronger effect = lower value 0.966 | S. cerevisiae deletion strains, locus YPL106C, strain sse1, stronger effect = lower value 0.947 | S. cerevisiae deletion strains, locus YPL240C, strain hsp82, stronger effect = lower value 0.994 | [6] 1 | S. cerevisiae deletion strains, locus YPL256C, strain CLN2, stronger effect = lower value 0.957
